Reference: PubChem BioAssay (NCI)
Compounds without any hit were thinned out: in the full panel of roughly 83,000, 20% have a hit.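 Growth was measured after 48 h exposure to one concentration of compound in 96-well plates. Values under 10 count as active.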 Calls of active or inactive are those of the source.

Columns and labels:
Assay in all cases: NCI-60 one-dose screen, 48 h (100 = growth as untreated, 0 = no growth, -100 = all killed)
Settings in all cases: 10 µM unless noted
[1] = system: SR leukemia
[2] = system: RPMI-8226 leukemia
[3] = system: OVCAR-8 ovarian
[4] = system: OVCAR-5 ovarian
[5] = system: OVCAR-4 ovarian
[6] = system: SK-OV-3 ovarian
[7] = system: IGROV1 ovarian
[8] = system: OVCAR-3 ovarian
[9] = system: HS 578T breast
[10] = system: NCI/ADR-RES ovarian

| SMILES | growth [1] | growth [2] | growth [3] | growth [4] | growth [5] | growth [6] | growth [7] | growth [8] | growth [9] | growth [10] |
| --- | --- | --- | --- | --- | --- | --- | --- | --- | --- | --- |
| COc1cc(/C=C/C(=O)c2ccc(F)cc2)ccc1OCCCCOc1ccc(/C=C/C(=O)c2c(C)nc3ccccc3c2C)cc1OC | 79.2% (inactive) | 79.3% (inactive) | 78.3% (inactive) | 108% (inactive) | 76.5% (inactive) | 107% (inactive) | 101% (inactive) | 92% (inactive) | 117% (inactive) | 91.4% (inactive) |
| CCN1C(=S)N(c2ccccc2)C2C1NN=c1s/c(=C3\C(=O)N(C(C)C)c4ccccc43)c(=O)n12 (stereo not given) | 46.2% (inactive) | 97.4% (inactive) | 54.1% (inactive) | 93.9% (inactive) | 1.68% (active) | 104% (inactive) | 71% (inactive) | 84.2% (inactive) | 54.8% (inactive) | 64.1% (inactive) |
| N#CSc1c[nH]c2cccc(/C=C/C(=O)/C=C(/C=C/c3cccc4[nH]cc(SC#N)c34)OB(F)F)c12 | 6.43% (active) | -6.08% (active) | -26.1% (active) | -10.8% (active) | 7.06% (active) | 78.7% (inactive) | 3.87% (active) | 2.33% (active) | 26.3% (inactive) | 25.7% (inactive) |
| COc1cc(-c2nc3sccn3c2-c2ccnc(NCCNS(=O)(=O)c3ccccc3)n2)ccc1F | 45.3% (inactive) | 31% (inactive) | 46.1% (inactive) | 113% (inactive) | 52.3% (inactive) | 52.5% (inactive) | 43.1% (inactive) | 74.9% (inactive) | 69.6% (inactive) | 47% (inactive) |
| c1ccc2cc(C[n+]3ccn(CCCCCCCCCCn4cc[n+](Cc5ccc6ccccc6c5)c4)c3)ccc2c1 | -45.2% (active) | 9.87% (active) | 11.1% (inactive) | 12.8% (inactive) | 12.5% (inactive) | -17.1% (active) | -26.1% (active) | 4.99% (active) | -1.11% (active) | 99.5% (inactive) |
| NC(N)=NCCCCCNc1noc(Cc2c[nH]c3cc(Br)ccc23)n1 | 98.3% (inactive) | 39.6% (inactive) | 64.6% (inactive) | 85.4% (inactive) | 67.5% (inactive) | 83.7% (inactive) | 56.3% (inactive) | 33.4% (inactive) | 56.9% (inactive) | 101% (inactive) |
| N#CC1=C(N)Oc2c(c(=O)[nH]c3ccc(Cl)cc23)C12C(=O)c1ccccc1C2=O | 101% (inactive) | 96.2% (inactive) | 102% (inactive) | 96.1% (inactive) | 93.1% (inactive) | 101% (inactive) | 100% (inactive) | 93.4% (inactive) | 83.3% (inactive) | 102% (inactive) |
| CCn1c(SCC(=O)N/N=C(\C)c2ccc(Cl)cc2)nc2c1c(=O)n(C)c(=O)n2C | 93.4% (inactive) | 103% (inactive) | 99.9% (inactive) | 99% (inactive) | 99.8% (inactive) | 109% (inactive) | 96.5% (inactive) | 115% (inactive) | 94.4% (inactive) | 102% (inactive) |
| CC/C=C\C[C@H](O)C/C=C1/C(=O)C=C[C@@H]1C/C=C\CCCC(=O)N(C)C | 6.2% (active) | 4.43% (active) | 2.8% (active) | 19.2% (inactive) | 43.9% (inactive) | 21.8% (inactive) | 11.5% (inactive) | 8.73% (active) | 16.4% (inactive) | 16.7% (inactive) |
| O=C(Cn1cc(CSc2nc3ccccc3o2)nn1)Nc1ccc(F)cc1F | 109% (inactive) | 114% (inactive) | 103% (inactive) | 110% (inactive) | 108% (inactive) | 124% (inactive) | 114% (inactive) | 119% (inactive) | 107% (inactive) | 101% (inactive) |
| COc1ccc(/C=C(\C#N)n2nnc3cc(F)c(F)cc32)cc1 | 12.9% (inactive) | 70.5% (inactive) | 70.1% (inactive) | 56.3% (inactive) | 74% (inactive) | 69.6% (inactive) | 39.7% (inactive) | 21.5% (inactive) | 92.1% (inactive) | 19.6% (inactive) |
| Fc1cc2c(cc1Cl)N(c1ncnc3ccc(-c4ccc5n[nH]nc5c4)cc13)CC2 | 66.8% (inactive) | 92% (inactive) | 85.6% (inactive) | 76.5% (inactive) | 81.3% (inactive) | 95.6% (inactive) | 32.2% (inactive) | 69% (inactive) | 58.2% (inactive) | 87.3% (inactive) |
| Cc1cc(N2CCN(CCNc3ccnc4cc(Cl)ccc34)CC2)nc(N2CCOCC2)n1 | 3.62% (active) | 35.3% (inactive) | 74.1% (inactive) | 92.9% (inactive) | 53.8% (inactive) | 85.2% (inactive) | 66% (inactive) | 73.1% (inactive) | 85.8% (inactive) | 66.1% (inactive) |
| CC(=O)N1N=C(c2ccc(Nc3nc(Nc4ccccc4)nc(Nc4ccccc4)n3)cc2)CC1c1cccc([N+](=O)[O-])c1 (stereo not given) | 83.8% (inactive) | 68% (inactive) | 92.6% (inactive) | 87.6% (inactive) | 91.2% (inactive) | 103% (inactive) | 79.4% (inactive) | 98.1% (inactive) | 88.6% (inactive) | 94.7% (inactive) |
| CCOC(=O)Cc1cnc(N/N=C(\C)c2cc3ccccc3o2)s1 | 106% (inactive) | 98.6% (inactive) | 94% (inactive) | 99.7% (inactive) | 93.5% (inactive) | 92.1% (inactive) | 87.4% (inactive) | 107% (inactive) | 100% (inactive) | 103% (inactive) |
